Compound activity from PubChem BioAssay.
Sampled rows, rich in hits. Any-hit rate of the full collection: about 5.2%.
Tau ThT inhib – qHTS for Inhibitors of Tau Fibril Formation, Thioflavin T Binding. Microtubule-associated protein tau (Homo sapiens), P10636. actives 2.1% (n = 270,000). Potency, µM (highest dose often 57.4 µM), most hits filed as inhibitors. recombinant tau K18 P301L, heparin-induced fibrillization, ThT fluorescence; also: nearly all actives have a fitted effect of over 55% in size
Target sequence (P10636 561-689 P618L limits assumed): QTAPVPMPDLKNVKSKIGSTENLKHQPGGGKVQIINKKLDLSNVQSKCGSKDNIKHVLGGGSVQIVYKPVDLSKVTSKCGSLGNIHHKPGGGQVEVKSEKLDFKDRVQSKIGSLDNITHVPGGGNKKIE
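K18 P301L tau (15 uM + 0.24 uM Alexa 594-tagged), heparin 20 uM, NaOAc pH 7, 6 h 37 C; ThT 30 uM, 1 h RT, ex 450/em 510 nm.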
Sfp PPTase inh – qHTS Assay for Inhibitors of Bacillus subtilis Sfp phosphopantetheinyl transferase (PPTase). 4'-phosphopantetheinyl transferase ffp (Bacillus subtilis), Q9F4F7. Biochemical Sfp PPTase activity, qHTS. Potency, µM, actives largely listed as inhibitors. actives 3.5% (n = 310,000);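 also: the enzyme is Sfp with the accession as filed and its product quenches rhodamine fluorescence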
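Buffer: 50 mM Hepes-Na pH 7.6, 10 mM MgCl2, 0.01% Nonidet P-40, 0.01% BSA. Enzyme 15 nM, pre-exposed to compound 15 min; substrates then added and fluorescence change tracked over 30 min.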
Tau fluor cs – Counterscreen qHTS for Inhibitors of Tau Fibril Formation, Fluorescence Polarization; actives 0.93% (n = 280,000); tau K18 P301L (four-repeat tau fragment) Alexa594 fluorescence, heparin fibrillization; Potency, µM (highest dose often 57.7 µM); also: nearly all actives have a fitted effect of over 55% in size
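Human K18 P301L tau (15 uM unlabeled plus 0.24 uM Alexa 594-labeled, final) in 100 mM sodium acetate pH 7 was mixed with compound and 20 uM heparin and incubated 6 hr at 37 C.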
Tau fibril FP – qHTS for Inhibitors of Tau Fibril Formation, Fluorescence Polarization; Potency, µM (doses to about 57.7 µM), hits mostly inhibitors; Microtubule-associated protein tau (Homo sapiens), P10636; K18 P301L tau heparin fibrillization, Alexa594 FP, 6 h; actives 0.39% (n = 280,000); also: nearly all actives have a fitted effect of over 55% in size
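K18 P301L tau (15 uM unlabeled/0.24 uM Alexa 594-labeled, final) + compound + heparin 20 uM final; 100 mM NaOAc pH 7; 6 hr 37 C; ThT 30 uM final added, 1 hr RT; FP ex 555/em 632 nm.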
FBPA coupling cs – qHTS Assay for Inhibitors of Fructose-1,6-bisphosphate Aldolase from Giardia Lamblia: Coupling assay counterscreen | actives 0.67% (n = 290,000) | coupling enzyme system counterscreen, AmpLite Red fluorescence | activity change, negative = inhibition, % at 58.2 µM, hits read low; in the data active = activity change below about -30%
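Counterscreen lacking aldolase: glyceraldehyde-3-phosphate coupling-enzyme reagent preincubated 10 min at RT with compound (at 57.5 uM final), then substrate/coupling system with AmpLite Red added; fluorescence read at 525/598 nm after 20 min RT.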
Of the large screens only hits and unclear results are named; the others gave an inactive call; ! = not confirmed by another sample; [ ] = another dose, or the depositor's remark. Unless noted, calls follow the shape of the dose curve; as a rule, active = well fitted curve in the direction sought with a large enough effect; inconclusive = small, poorly fitted or top-dose-only effect, or another doubt; inactive = no such curve, though single readings can be large; an effect the other way counts as inactive or inconclusive.

CCOC(=O)c1c(NC(=O)CSc2nnc(-c3ccccc3)n2CC)sc(C(C)=O)c1C	none
O=c1c(-c2ccc(Cl)cc2)nc2cnc(N3CCOCC3)nc2n1-c1ccccc1	none (no result: Tau ThT inhib, Tau fluor cs, Tau fibril FP)
CC(C)(C)c1cc(CN2CCCCC2)cc(C(C)(C)C)c1O	Sfp PPTase inh 35µM, FBPA coupling cs -56
CCOC(=O)c1c(-c2ccc(C)o2)csc1NC(=O)CSc1nnc(C)s1	Tau ThT inhib inconclusive, Sfp PPTase inh 22µM
COc1ccc(C)cc1NC(=O)c1cc2c(=O)n(Cc3cccnc3)ccc2nc1C	none (no result: Sfp PPTase inh, FBPA coupling cs)
Cc1noc(Cn2c(=O)c3ccccc3n(CC(=O)Nc3ccc(C(C)C)cc3)c2=O)n1	Tau fluor cs inconclusive (no result: Sfp PPTase inh, FBPA coupling cs)
CCc1cccc(NC(=O)C(Cc2ccccc2)NS(=O)(=O)c2ccc3c(c2)c(=O)n(C)c(=O)n3C)c1 (stereo not drawn)	none (no result: Sfp PPTase inh, FBPA coupling cs)
COc1ccc(-c2cc(C(=O)OCC(=O)c3ccc(C)cc3)c3cccc(Cl)c3n2)cc1	Tau fibril FP inconclusive (no result: Sfp PPTase inh, FBPA coupling cs)
CCOC(=O)C1CCN(S(=O)(=O)c2cc(Br)cc3c2N(C(=O)CC)CC3)CC1	none (no result: Sfp PPTase inh, FBPA coupling cs)
COC(=O)c1nn(-c2ccc(OC)cc2)c(=O)cc1Sc1ccc(C)cc1	none
O=C(O)COc1ccccc1C(Nc1ccccn1)c1cc(Cl)c2cccnc2c1O (stereo not drawn)	Tau ThT inhib 13µM, Tau fibril FP inconclusive
COc1cc(-c2cccs2)cc(=O)c2c(C)oc(C)c12	Tau ThT inhib 25µM, Sfp PPTase inh 45µM, Tau fibril FP inconclusive
O=C1CC(c2ccc(Cl)cc2)CC(=O)C1CS(=O)(=O)c1ccccc1 (stereo not drawn)	Tau ThT inhib inconclusive
COc1ccccc1-c1cn[nH]c1-c1ccc(OCc2ccc(F)cc2)cc1O	Tau fluor cs 10µM[quencher], Tau fibril FP inconclusive
COC(=O)c1ccc(NC(=O)C2CCN(S(=O)(=O)c3ccc4c(c3)CCCN4C(C)=O)CC2)cc1	none (no result: Sfp PPTase inh, FBPA coupling cs)
CC(=O)c1sc(NCc2ccc(C)cc2)nc1C	none (no result: Tau ThT inhib, Tau fluor cs, Tau fibril FP)
NC(=S)NNc1ccc(Cl)c(Cl)c1	Sfp PPTase inh 3.2µM, Tau fibril FP inconclusive (no result: Tau ThT inhib)
N#C/C(=C(/O)CN1CCCC1)c1nc(-c2ccccc2)cs1	Sfp PPTase inh 31.6µM
Cc1[nH]nc(-c2ccc(O)cc2O)c1-c1ccc(Cl)cc1	Tau fluor cs 22µM[quencher], Tau fibril FP inconclusive (no result: FBPA coupling cs)
COc1cccc(=O)c2c(C)n(C)c(C)c12	Tau ThT inhib inconclusive, Sfp PPTase inh inconclusive
CC(=O)Nc1ccccc1-c1nc2ccccc2n(C(C)C(=O)c2ccc(C)c(C)c2)c1=O (stereo not drawn)	none (no result: Sfp PPTase inh, FBPA coupling cs)
Cc1ccc(OCCSCc2nnc(NC(=O)Nc3cccc(Cl)c3)s2)cc1	Tau fluor cs inconclusive, Tau fibril FP 15.8µM
CCCCC(=Nc1ccc(N)cc1)C1=C(O)C(C(=O)OC)C(C)(C)CC1=O (stereo not drawn)	Tau ThT inhib 10µM, Tau fluor cs 7.9µM[quencher], Tau fibril FP 25µM, FBPA coupling cs -40
O=C1C=CC(=O)N1N(c1ccccc1)c1ccccc1	Sfp PPTase inh 31.6µM
CCc1ccc2[nH]c(=O)c(CN(CCN(C)C)C(=S)NCc3ccco3)cc2c1	none
CNC(=O)Nc1cccc(-c2cc(-c3c(Cl)cccc3Cl)no2)c1	Tau fluor cs inconclusive, Tau fibril FP 22.4µM
Nc1cc2nc[nH]c2cc1N	Tau ThT inhib 22.4µM, Tau fluor cs inconclusive, Tau fibril FP inconclusive
COc1cccc(=O)c2c(C)n(-c3cc(C)cc(C)c3)c(C)c12	Tau ThT inhib 28.2µM, Tau fibril FP inconclusive
Cc1nc2cnc(OCc3ccccc3)nc2n(Cc2ccc(F)cc2)c1=O	none (no result: Tau ThT inhib, Tau fluor cs, Tau fibril FP)
O=C1C(NS(=O)(=O)c2ccccc2)=C(N2CCN(c3ccc(F)cc3)CC2)C(=O)c2ccccc21	Tau ThT inhib 6.31µM, Tau fluor cs 10µM[quencher]
CC(/C=C1\SC(=S)N(C(C(=O)O)C(C)C)C1=O)=C\c1ccccc1 (stereo not drawn)	Tau ThT inhib 22µM, Sfp PPTase inh inconclusive
Clc1ccc(Cc2nn3c(Cn4nnc5ccccc54)nnc3s2)cc1	Sfp PPTase inh 28µM
O=C1OC2(CCCCC2)OC(=O)C1=CNc1ccc2c(c1)OCO2	none
CNC(=O)C1CCCN(c2nnc(C)c3c(C)n(-c4ccccc4)nc23)C1 (stereo not drawn)	none (no result: Sfp PPTase inh, FBPA coupling cs)
CSc1ccc(CN2CCN(Cc3ccc([N+](=O)[O-])cc3)CC2)cc1	none
Cc1noc(/C=C/c2ccco2)c1S(=O)(=O)N1CCC(C(=O)N2CCc3ccccc3C2)CC1	Tau ThT inhib inconclusive, Sfp PPTase inh 56µM
COc1cc(CN2CCN(Cc3ccc(C(F)(F)F)cc3)CC2)cc(OC)c1OC	Sfp PPTase inh 20µM (no result: Tau ThT inhib, Tau fluor cs, Tau fibril FP)
CC(C)C(=O)NC1CC(=O)N(c2ccc3c(c2)OCCO3)C1 (stereo not drawn)	none (no result: Sfp PPTase inh, FBPA coupling cs)
COc1ccccc1/C=C/c1nc(C#N)c(N2CCN(c3ccccc3)CC2)o1	none (no result: Sfp PPTase inh, FBPA coupling cs)
CCC(/C=C1\Sc2ccc(OC)cc2N1CC)=C\c1sc2ccc(OC)cc2[n+]1CCCS(=O)(=O)[O-]	Tau ThT inhib 3.5µM, Sfp PPTase inh 50µM, Tau fluor cs 0.79µM[fluorescent], Tau fibril FP inconclusive
COc1cc(NC(=O)Nc2ccccc2)c(OC)cc1NC(=O)CN1CCCCC1	Tau ThT inhib inconclusive, Tau fluor cs 28.2µM[quencher], Tau fibril FP inconclusive
CCC(=O)/C=C1/Sc2ccc(OC)cc2N1CC	Tau ThT inhib inconclusive
O=C(O)c1ncsc1-c1ccccc1	Sfp PPTase inh 25µM
CCOC(=O)c1c(-c2ccccc2)csc1NC(=O)CSc1nnc(C)s1	Tau ThT inhib inconclusive
CC(C)c1ccc(/C=N/N2CCN(c3ccccn3)CC2)cc1	Tau ThT inhib 13µM, Tau fluor cs inconclusive
Cc1ccc(Cl)cc1N1CCN(C2(c3ccccc3)C(=O)c3ccccc3C2=O)CC1	Tau fibril FP inconclusive (no result: Sfp PPTase inh, FBPA coupling cs)
COc1ccc(N=C2C(=Nc3ccc(OC)cc3)N(c3ccccc3)C(=S)N2C(=O)c2ccc(Cl)cc2)cc1	Tau ThT inhib inconclusive, Sfp PPTase inh 50.1µM
COc1ccc2c(c1)OC(C)(C)C(c1ccccc1)C2c1ccc(OCCN2CCCC2)cc1 (stereo not drawn)	Sfp PPTase inh 50.1µM (no result: Tau ThT inhib, Tau fluor cs, Tau fibril FP, FBPA coupling cs)
CCO/C(=C/c1sc2ccc(OC)cc2[n+]1CCCS(=O)(=O)[O-])CC	Sfp PPTase inh inconclusive
O=C1C(O)=C(O)C(=O)C(O)=C1O	Tau ThT inhib 13µM, Sfp PPTase inh 28µM, Tau fibril FP inconclusive
Nc1nn2c(-c3ccccc3)cc(=O)[nH]c2c1N=Nc1ccc(Br)cc1	Tau ThT inhib 2.2µM
Cc1nonc1CN(C)C(=O)c1cc(COc2ccc(F)cc2Cl)on1	none (no result: Tau ThT inhib, Tau fluor cs, Tau fibril FP, FBPA coupling cs)
COC(=O)CSc1cnc2ccccc2n1	none
COc1cc2ncc3c(-c4ccccc4)nn(CC(=O)NC4CCCCC4)c3c2cc1OC	Tau ThT inhib inconclusive (no result: Sfp PPTase inh, FBPA coupling cs)
CCOc1ccc(N2CC(NC(=O)C(=O)c3c[nH]c4ccccc34)CC2=O)cc1 (stereo not drawn)	Tau fibril FP inconclusive (no result: Sfp PPTase inh, FBPA coupling cs)
